± gives the standard deviation of the averaged measurements. The full ranking holds about 25,000 sequences; the median of “ln(normalized median fluorescence intensity)” is about 8.9, and the highest 2% start at about 10. For the sample, the highest values were picked, then their nearest neighbours and some sequences at random.
tested on: PfAP2-LT AP2 domain (GST-tagged); assay: gcPBM binding intensity (ln(normalized median fluorescence intensity)); higher = stronger DNA binding
Outline: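 After 1 h on an Agilent 4 × 180k array of primer-extended double-stranded 36-bp intergenic genomic probes and negative controls, bound GST-tagged P. falciparum DNA-binding domains were detected with Alexa488 anti-GST antibody and scanned at 488 nm. The domains had been expressed in E. coli, and binding took place in 1× PBS with 1% milk, 0.2 mg/ml BSA, 0.5% salmon testes DNA and 0.03% Triton X-100. Binding intensity is the highest Masliner-normalised natural-log median intensity across replicate spots of either probe orientation.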

Sequence	gcPBM binding intensity (ln)
TGATTTGTGCCGATTTGTACACATTTATATATATAT [XGTACX_site2154]	9.13 ± 0.35
GAATAAATTGTATTGTGTACATATAAAAGCATCTAA [XGTACX_site8271]	8.8 ± 0.4
AAAATGAACTCACGAGCACACACACCCATATATATA [CACACA_site8247]	9.72 ± 0.25
AAGAAAATAGGGTTCATAGGATTATACTTTTGGAAT [TGCATGCA_negctrl_site80]	8.59 ± 0.54
AATCCACAAAGACACACACACACATATATATATATA [CACACA_site1269]	10.2 ± 0.23
TTTAACGTTGAATATACACACATATATATATATATA [CACACA_site3698]	9.55 ± 0.042
ATATATATATATGTCTGTACATAAAAAATAATAAAT [XGTACX_site3122]	8.975 ± 0.064
AATGTACAAATACGTACACACATATATATATATATA [CACACA_site1542]	10.1 ± 0.18
TTATTACATAACAATATACACACTATTGATTAAAGA [CACACA_site2933]	8.68 ± 0.39
ATATATAATATATATGCATGTGACATTAATAATATA [TGCATGCA_site880]	8.81 ± 0.4
ACCATGAAAATATTATGTACATATGTATTATATATA [XGTACX_site408]	8.87 ± 0.33
TTATAATATATATGTGGTACTTATTTATTTATTTAT [XGTACX_site7572]	8.72 ± 0.49
TATTTTATCATTTGCACACGCACACCGACATAAAAA [CACACA_site4348]	9.26 ± 0.28
TCTAACATATAATATTCACACACATATATATATTAT [CACACA_site8236]	9.21 ± 0.43
ATATATATGAAACACACACACAAAAAAAAAAAAAAA [CACACA_site3647]	9.45 ± 0.57
GTTACACCAACAAACACACACACACCGACACCCAAA [CACACA_site5361]	10.1 ± 0.17
TAAACATACCTATACACACACACACGCACACGCACA [CACACA_site6372]	10.22 ± 0.042
AGCACAGACGGACACACACACACACCCACAGACACA [CACACA_site4358]	10.1 ± 0.23
ATATATATATGTGGATGTACATATATCTCTTATTAT [XGTACX_site1748]	9.05 ± 0.42
TATACAGATATATATACACACATATATATAAATACA [CACACA_site4383]	9.24 ± 0.39
TGATAATAAGCATACACACACACACTAGAAAAAAAA [CACACA_site4558]	10.1 ± 0.38
AAAGAAGGGAAACACACACACACACCCACAAAAAAA [CACACA_site3766]	10.18 ± 0.099
ATCAAGCACGAACACACACACACACGCACGCCCACA [CACACA_site6308]	10.3 ± 0.3

Sequence	gcPBM binding intensity (ln)
GGAAACACAATATATACACACATATATATATATATA [CACACA_site235]	10.1 ± 0.021
TATATATATATATTATGTACTCATTTATTATCTTTT [XGTACX_site8051]	9.04 ± 0.43
ATAAATAAATAAGTACATATATATATGTATATATAT [TGCATGCA_negctrl_site223]	9.05 ± 0.42
CAAAGGGAAATTAACACACACATATTTATATTTATA [CACACA_site7202]	9.2 ± 0.47
GGTCATCATCGGTATTGTACAAAAATGTGAAAATTA [XGTACX_site639]	8.73 ± 0.48
GGTAAGTACGACTTGACACACATACCCATATATATA [CACACA_site4837]	9.2 ± 0.55
AAAAAAAAAAAAAACACACACATATAAATATAAATA [CACACA_site6972]	9.37 ± 0.45
TATACGCATATATAAACACACAAAAAAAAAAAAAAA [CACACA_site2026]	8.86 ± 0.48
CTAAATATATAAAAAAGTACAAAATAAATAATAATT [XGTACX_site2442]	8.79 ± 0.46
ATAGTATACGGACACACACACACACCGATATATATA [CACACA_site5032]	10.3 ± 0.38
AATATAAGAAAAATAACACACACATAAACATATATA [CACACA_site8899]	9.54 ± 0.35
TAATTATGCGGACACACACACACACCCAACTAAAAA [CACACA_site5427]	9.9 ± 0.26
ATGATTTATTATTATACACACAAAAAAAAAAAAGGA [CACACA_site264]	8.84 ± 0.42
AAATAAAAAAAATAAAAGCAATCATAATAAAAATCT [CACACA_negctrl_site161]	8.79 ± 0.46
ATAAGATTATACAATTGTACGTTGTTCAAGATAAGG [XGTACX_site191]	8.8 ± 0.42
CACAAAAAGAAACACACACACATATATATATATATA [CACACA_site999]	10 ± 0.37
AAGGATCACGCACAAACACACATATTTATATTTATA [CACACA_site6405]	9.14 ± 0.45
AAAAGGAACAGACACACACACATATATAAATATGTA [CACACA_site7656]	9.8 ± 0.42
AAAAAAAAAAAACACACACACACACCGATACATACA [CACACA_site8849]	10.4 ± 0.085
AGCACCCACCAACACACACACACACCCACCCACCGA [CACACA_site368]	10.22 ± 0.028
TATATACATAAACACACACACACATATATATATATA [CACACA_site8707]	9.89 ± 0.2
TATCTCATAGTATACACACACACACCCACCCATATA [CACACA_site1739]	10.1 ± 0.11

Source: the supplement of paper PMC11417369
